# PMC7862700, “An all-to-all approach to the identification of sequence-specific readers for epigenetic DNA modifications on cytosine”
# Legend:
# Test in all cases: DAPPL (digital affinity profiling via proximity ligation, sequencing); 10 mM Tris-HCl pH 7.5, 50 mM NaCl, 1 mM DTT, 4% glycerol, room temperature, 30 min; GST-TFs on glutathione beads, 16-mer random dsDNA library, 0.1% formaldehyde crosslink after washing; high values mean tight binding
# [1] = biological target: T1, FLI1 (Homo sapiens, UniProt Q01543 1-452); conditions: protein: recombinant; tags: N-terminal GST; dsDNA, one strand shown
# T1 sequence: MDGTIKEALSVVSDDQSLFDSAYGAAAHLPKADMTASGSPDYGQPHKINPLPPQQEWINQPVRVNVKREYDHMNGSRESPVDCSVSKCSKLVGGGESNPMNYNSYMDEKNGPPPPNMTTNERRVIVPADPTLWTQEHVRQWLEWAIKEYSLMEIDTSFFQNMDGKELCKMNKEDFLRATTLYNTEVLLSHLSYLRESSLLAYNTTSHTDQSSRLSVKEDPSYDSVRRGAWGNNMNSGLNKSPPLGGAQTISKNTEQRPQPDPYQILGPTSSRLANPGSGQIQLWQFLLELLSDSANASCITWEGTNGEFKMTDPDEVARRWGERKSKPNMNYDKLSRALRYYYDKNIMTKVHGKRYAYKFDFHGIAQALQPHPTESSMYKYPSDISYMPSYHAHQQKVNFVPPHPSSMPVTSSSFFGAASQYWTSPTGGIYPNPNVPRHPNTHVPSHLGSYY
# Outline: (§1)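 A tag-only sample was pooled with DNA-barcoded human transcription factors that had been expressed in yeast as GST fusions and captured on glutathione beads. The pools were incubated for 30 min at room temperature with 200 nmole of a random double-stranded 16-mer DNA library in Tris/NaCl/DTT/glycerol buffer, then washed, crosslinked with 0.1% formaldehyde, proximity-ligated (BsaI/T4 ligase, 1 h, 37 °C), PCR-amplified and sequenced on an Illumina NextSeq500. Binding signal is each hexamer's read frequency for a factor divided by its frequency for the tag-only sample.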
# [2] = biological target: T2, ELK1 (Homo sapiens, UniProt P19419 1-428); conditions: protein: recombinant; tags: N-terminal GST; dsDNA, one strand shown
# T2 sequence: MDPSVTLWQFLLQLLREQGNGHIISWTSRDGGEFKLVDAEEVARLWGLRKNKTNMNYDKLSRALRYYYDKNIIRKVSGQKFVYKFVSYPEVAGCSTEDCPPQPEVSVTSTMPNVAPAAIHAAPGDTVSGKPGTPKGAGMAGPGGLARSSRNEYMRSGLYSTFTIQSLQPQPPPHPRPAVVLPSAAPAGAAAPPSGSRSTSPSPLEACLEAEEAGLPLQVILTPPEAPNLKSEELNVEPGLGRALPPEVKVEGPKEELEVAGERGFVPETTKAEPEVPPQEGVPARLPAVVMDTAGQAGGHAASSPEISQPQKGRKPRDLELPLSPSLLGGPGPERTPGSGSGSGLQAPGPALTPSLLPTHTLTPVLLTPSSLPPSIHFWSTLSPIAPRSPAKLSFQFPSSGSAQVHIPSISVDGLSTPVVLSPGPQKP
# Outline: as §1
# [3] = biological target: T3, GABPA (Homo sapiens, UniProt Q06546 1-454); conditions: protein: recombinant; tags: N-terminal GST; dsDNA, one strand shown
# T3 sequence: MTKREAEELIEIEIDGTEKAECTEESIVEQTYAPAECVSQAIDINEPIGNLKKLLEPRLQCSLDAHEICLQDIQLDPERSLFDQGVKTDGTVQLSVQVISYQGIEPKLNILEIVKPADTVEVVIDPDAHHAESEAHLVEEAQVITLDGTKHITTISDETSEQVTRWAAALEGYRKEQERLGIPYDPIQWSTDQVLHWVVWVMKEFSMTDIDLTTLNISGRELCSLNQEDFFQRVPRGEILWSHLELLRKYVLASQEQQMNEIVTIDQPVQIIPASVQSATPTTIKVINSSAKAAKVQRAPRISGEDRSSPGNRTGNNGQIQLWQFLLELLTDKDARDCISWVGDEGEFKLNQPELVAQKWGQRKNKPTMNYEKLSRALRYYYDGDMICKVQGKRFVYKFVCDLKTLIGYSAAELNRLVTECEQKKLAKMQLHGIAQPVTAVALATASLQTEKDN
# Outline: as §1
# [4] = biological target: T4, ERG (Homo sapiens, UniProt P11308 1-479); conditions: protein: recombinant; tags: N-terminal GST; dsDNA, one strand shown
# T4 sequence: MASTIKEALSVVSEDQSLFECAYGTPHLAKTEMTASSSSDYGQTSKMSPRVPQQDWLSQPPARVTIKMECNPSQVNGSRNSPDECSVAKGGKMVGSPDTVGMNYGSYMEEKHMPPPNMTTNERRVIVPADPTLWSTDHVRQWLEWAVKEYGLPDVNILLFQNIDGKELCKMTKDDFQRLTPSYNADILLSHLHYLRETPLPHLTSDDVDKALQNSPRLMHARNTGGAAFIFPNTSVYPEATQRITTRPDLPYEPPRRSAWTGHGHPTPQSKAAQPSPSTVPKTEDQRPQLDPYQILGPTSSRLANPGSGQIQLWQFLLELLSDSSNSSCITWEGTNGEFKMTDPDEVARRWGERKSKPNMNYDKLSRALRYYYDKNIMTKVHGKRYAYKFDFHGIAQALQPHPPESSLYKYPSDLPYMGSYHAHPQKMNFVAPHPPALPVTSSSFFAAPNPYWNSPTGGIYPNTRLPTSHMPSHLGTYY
# Outline: as §1
# [5] = biological target: ELF1 (Homo sapiens, UniProt P32519 1-619); conditions: protein: recombinant; tags: N-terminal GST; dsDNA, one strand shown
# Outline: as §1
# [6] = biological target: T5, EHF (Homo sapiens, UniProt Q9NZC4 1-300); conditions: protein: recombinant; tags: N-terminal GST; dsDNA, one strand shown
# T5 sequence: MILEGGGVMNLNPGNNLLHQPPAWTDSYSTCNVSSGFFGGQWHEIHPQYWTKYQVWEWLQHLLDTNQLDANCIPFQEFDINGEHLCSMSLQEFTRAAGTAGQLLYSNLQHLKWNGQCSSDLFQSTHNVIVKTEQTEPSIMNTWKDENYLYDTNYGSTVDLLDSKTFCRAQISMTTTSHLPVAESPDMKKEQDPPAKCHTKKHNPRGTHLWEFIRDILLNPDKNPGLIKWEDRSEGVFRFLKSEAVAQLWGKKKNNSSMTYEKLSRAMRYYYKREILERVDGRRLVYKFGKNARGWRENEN
# Outline: as §1
# [7] = biological target: SPI1 (Homo sapiens, UniProt P17947 1-270); conditions: protein: recombinant; tags: N-terminal GST; dsDNA, one strand shown
# Outline: as §1
# [8] = biological target: SPIB (Homo sapiens, UniProt Q01892 1-262); conditions: protein: recombinant; tags: N-terminal GST; dsDNA, one strand shown
# Outline: as §1
# [9] = biological target: T6, ELK3 (Homo sapiens, UniProt P41970 1-407); conditions: protein: recombinant; tags: N-terminal GST; dsDNA, one strand shown
# T6 sequence: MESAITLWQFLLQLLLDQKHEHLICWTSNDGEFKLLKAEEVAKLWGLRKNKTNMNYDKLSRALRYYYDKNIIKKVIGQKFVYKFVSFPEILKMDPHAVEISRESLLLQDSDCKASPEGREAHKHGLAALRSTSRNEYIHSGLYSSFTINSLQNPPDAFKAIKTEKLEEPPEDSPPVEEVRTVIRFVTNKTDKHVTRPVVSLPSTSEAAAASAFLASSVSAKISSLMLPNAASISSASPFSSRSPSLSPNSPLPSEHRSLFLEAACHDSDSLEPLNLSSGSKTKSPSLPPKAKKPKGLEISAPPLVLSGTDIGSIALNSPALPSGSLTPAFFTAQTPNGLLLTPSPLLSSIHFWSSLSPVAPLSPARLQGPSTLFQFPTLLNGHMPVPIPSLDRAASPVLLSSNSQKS
# Outline: as §1
# [10] = biological target: T7, FEV (Homo sapiens, UniProt Q99581 1-238); conditions: protein: recombinant; tags: N-terminal GST; dsDNA, one strand shown
# T7 sequence: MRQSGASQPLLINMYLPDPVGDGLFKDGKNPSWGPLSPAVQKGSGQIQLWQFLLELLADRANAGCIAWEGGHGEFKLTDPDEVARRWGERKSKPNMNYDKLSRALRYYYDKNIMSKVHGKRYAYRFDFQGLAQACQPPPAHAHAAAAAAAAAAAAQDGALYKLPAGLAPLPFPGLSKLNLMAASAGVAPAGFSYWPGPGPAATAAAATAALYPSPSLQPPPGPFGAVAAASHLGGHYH
# Outline: as §1
# [11] = biological target: ETV5 (Homo sapiens, UniProt P41161 1-510); conditions: protein: recombinant; tags: N-terminal GST; dsDNA, one strand shown
# Outline: as §1
# [12] = biological target: HSF1 (Homo sapiens, UniProt Q00613 1-529); conditions: protein: recombinant; tags: N-terminal GST; chain copies: 3; dsDNA, one strand shown
# Outline: as §1
# [13] = biological target: T8, SPIC (Homo sapiens, UniProt Q8N5J4 1-248); conditions: protein: recombinant; tags: N-terminal GST; dsDNA, one strand shown
# T8 sequence: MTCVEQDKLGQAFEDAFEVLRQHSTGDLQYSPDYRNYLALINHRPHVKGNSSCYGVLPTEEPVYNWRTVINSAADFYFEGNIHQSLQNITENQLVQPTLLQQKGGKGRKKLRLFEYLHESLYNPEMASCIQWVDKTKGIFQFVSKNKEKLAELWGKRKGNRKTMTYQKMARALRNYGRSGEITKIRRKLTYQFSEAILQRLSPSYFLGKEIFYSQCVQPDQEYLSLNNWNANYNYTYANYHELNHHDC
# Outline: as §1
# [14] = biological target: ELF4 (Homo sapiens, UniProt Q99607 1-663); conditions: protein: recombinant; tags: N-terminal GST; dsDNA, one strand shown
# Outline: as §1
# [15] = biological target: T9, ELK4 (Homo sapiens, UniProt P28324-2 1-405); conditions: protein: recombinant; tags: N-terminal GST; dsDNA, one strand shown
# T9 sequence: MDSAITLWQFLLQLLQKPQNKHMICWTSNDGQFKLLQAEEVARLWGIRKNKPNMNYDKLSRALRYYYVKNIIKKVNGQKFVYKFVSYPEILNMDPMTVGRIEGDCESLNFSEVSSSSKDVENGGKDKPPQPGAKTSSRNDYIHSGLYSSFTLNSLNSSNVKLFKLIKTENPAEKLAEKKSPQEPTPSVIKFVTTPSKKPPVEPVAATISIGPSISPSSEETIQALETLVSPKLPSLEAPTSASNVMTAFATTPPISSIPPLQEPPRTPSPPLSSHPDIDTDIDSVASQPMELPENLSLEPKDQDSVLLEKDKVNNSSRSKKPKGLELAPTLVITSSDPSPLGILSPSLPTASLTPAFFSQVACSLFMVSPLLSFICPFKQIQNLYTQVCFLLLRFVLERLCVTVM
# Outline: as §1
# [16] = biological target: T10, ETV2 (Homo sapiens, UniProt O00321 1-342); conditions: protein: recombinant; tags: N-terminal GST; dsDNA, one strand shown
# T10 sequence: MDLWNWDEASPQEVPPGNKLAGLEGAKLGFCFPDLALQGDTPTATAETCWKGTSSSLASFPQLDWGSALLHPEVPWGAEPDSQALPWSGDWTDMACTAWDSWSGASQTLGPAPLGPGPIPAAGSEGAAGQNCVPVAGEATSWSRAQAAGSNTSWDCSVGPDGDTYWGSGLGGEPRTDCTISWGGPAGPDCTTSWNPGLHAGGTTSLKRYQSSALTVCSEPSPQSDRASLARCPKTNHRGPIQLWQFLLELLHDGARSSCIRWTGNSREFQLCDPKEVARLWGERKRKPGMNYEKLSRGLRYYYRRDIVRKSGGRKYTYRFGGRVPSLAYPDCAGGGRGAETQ
# Outline: as §1
# [17] = biological target: T11, ELF3 (Homo sapiens, UniProt P78545 1-371); conditions: protein: recombinant; tags: N-terminal GST; dsDNA, one strand shown
# T11 sequence: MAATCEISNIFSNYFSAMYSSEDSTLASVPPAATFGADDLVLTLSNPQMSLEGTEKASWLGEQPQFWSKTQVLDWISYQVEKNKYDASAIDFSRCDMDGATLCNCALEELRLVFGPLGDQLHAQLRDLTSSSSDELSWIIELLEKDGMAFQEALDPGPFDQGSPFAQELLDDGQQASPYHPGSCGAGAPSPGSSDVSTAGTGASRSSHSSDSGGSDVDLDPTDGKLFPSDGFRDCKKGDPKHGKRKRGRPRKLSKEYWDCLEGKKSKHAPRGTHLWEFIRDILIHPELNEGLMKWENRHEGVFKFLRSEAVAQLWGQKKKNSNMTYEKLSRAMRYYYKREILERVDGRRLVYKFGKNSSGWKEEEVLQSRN
# Outline: as §1
# [18] = biological target: CRX (Homo sapiens, UniProt O43186 1-299); conditions: protein: recombinant; tags: N-terminal GST; dsDNA, one strand shown
# Outline: as §1
# [19] = biological target: ETV1 (Homo sapiens, UniProt P50549 1-477); conditions: protein: recombinant; tags: N-terminal GST; dsDNA, one strand shown
# Outline: as §1
# Chain of ETV5 (P41161 whole entry): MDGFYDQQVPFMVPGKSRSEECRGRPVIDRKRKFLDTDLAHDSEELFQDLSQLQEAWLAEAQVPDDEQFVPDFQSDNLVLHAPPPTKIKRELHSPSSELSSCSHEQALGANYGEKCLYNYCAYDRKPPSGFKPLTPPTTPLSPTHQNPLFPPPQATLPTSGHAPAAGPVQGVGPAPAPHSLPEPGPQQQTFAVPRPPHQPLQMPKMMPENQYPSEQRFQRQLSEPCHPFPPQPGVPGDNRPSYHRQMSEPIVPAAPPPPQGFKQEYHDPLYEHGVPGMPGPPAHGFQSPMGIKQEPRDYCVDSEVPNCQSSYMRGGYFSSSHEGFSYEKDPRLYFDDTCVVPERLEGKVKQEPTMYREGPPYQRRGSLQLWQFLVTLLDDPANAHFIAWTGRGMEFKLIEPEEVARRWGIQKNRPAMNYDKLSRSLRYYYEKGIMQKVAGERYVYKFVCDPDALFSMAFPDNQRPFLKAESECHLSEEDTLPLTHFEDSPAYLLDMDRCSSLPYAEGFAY
# Chain of ELF1 (P32519 whole entry): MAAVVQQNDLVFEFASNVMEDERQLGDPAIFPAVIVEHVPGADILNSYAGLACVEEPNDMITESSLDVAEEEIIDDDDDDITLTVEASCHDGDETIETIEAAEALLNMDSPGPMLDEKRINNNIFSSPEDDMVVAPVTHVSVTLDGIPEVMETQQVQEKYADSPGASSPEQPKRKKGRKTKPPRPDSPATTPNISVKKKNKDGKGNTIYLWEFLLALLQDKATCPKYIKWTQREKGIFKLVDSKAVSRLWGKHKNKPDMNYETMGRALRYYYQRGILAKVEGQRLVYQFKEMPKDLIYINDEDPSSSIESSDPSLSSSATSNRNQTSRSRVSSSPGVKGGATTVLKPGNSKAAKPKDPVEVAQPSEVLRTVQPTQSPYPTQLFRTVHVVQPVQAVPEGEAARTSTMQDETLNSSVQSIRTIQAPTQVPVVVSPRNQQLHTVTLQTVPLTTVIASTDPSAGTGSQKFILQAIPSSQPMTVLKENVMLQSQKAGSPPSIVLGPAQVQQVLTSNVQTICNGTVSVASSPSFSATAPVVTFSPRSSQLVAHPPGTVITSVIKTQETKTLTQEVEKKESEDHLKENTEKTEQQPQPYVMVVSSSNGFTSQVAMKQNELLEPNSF
# Chain of ELF4 (Q99607 whole entry): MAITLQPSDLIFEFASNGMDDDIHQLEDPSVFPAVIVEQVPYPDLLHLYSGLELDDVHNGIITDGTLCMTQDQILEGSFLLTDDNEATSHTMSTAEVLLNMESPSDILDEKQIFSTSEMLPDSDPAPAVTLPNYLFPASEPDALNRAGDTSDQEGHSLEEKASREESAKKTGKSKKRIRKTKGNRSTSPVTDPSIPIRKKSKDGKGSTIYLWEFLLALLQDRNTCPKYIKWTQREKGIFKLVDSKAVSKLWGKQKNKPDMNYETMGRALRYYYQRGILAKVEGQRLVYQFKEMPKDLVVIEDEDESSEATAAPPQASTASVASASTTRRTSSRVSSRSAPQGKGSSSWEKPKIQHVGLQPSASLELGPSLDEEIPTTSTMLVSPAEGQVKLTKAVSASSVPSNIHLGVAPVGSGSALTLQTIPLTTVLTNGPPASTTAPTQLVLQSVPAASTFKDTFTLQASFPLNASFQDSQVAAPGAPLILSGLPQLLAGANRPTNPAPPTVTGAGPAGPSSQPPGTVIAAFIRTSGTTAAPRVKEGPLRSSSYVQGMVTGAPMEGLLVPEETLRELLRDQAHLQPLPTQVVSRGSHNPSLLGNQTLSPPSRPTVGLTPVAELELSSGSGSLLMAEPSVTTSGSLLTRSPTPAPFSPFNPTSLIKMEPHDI
# Chain of SPIB (Q01892 whole entry): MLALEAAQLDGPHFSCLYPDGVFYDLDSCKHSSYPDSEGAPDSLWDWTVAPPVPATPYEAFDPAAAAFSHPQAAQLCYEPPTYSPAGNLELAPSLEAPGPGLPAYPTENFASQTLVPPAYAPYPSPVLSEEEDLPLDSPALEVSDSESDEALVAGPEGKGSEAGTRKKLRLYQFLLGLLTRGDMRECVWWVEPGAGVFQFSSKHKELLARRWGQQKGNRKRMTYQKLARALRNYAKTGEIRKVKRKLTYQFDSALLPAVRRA
# Chain of ETV1 (P50549 whole entry): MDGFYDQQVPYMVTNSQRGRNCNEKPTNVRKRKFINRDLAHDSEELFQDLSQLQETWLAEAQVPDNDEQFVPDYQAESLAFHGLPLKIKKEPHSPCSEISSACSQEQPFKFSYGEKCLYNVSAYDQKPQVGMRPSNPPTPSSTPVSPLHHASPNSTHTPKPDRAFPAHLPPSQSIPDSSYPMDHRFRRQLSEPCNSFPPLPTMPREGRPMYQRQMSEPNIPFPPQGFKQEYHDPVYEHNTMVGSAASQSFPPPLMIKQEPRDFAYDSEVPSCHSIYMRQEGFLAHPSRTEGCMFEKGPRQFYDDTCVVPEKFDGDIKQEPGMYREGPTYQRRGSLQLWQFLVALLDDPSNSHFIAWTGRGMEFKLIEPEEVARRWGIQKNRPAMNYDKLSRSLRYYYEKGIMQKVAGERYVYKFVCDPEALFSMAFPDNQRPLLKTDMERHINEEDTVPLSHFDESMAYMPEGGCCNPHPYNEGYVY
# Chain of HSF1 (Q00613 whole entry): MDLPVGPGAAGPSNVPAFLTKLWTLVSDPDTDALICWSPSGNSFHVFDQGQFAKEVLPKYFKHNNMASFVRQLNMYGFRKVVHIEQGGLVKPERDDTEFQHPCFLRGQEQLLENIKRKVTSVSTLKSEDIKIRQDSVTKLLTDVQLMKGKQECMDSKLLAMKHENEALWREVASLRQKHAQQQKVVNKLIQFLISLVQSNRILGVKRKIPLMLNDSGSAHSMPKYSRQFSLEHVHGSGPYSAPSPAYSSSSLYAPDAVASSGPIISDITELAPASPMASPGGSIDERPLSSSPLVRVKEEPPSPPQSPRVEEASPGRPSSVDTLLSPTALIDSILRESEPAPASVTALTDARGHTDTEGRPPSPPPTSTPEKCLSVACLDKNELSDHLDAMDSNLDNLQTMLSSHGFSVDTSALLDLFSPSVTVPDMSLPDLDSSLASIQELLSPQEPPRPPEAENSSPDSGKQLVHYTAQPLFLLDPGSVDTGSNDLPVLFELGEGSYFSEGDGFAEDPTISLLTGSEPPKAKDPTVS
# Chain of CRX (O43186 whole entry): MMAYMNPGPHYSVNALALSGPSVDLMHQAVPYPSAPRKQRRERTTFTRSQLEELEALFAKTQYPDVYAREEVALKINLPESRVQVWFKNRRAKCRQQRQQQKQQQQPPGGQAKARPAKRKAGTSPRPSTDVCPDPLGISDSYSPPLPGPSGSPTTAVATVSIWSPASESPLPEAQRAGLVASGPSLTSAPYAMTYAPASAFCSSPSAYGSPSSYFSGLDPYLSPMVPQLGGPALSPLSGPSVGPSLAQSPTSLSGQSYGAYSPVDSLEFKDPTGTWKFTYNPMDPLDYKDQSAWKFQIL
sequence,measurement,setting,value
TTCTCA,binding signal,[1],"1.36 fold enrichment (6-mer frequency, TF over GST control)"
same,binding signal,[2],"1.31 fold enrichment (6-mer frequency, TF over GST control)"
same,binding signal,[3],"1.33 fold enrichment (6-mer frequency, TF over GST control)"
same,binding signal,[4],"1.26 fold enrichment (6-mer frequency, TF over GST control)"
same,binding signal,[5],"1.29 fold enrichment (6-mer frequency, TF over GST control)"
same,binding signal,[6],"1.19 fold enrichment (6-mer frequency, TF over GST control)"
same,binding signal,[7],"1.32 fold enrichment (6-mer frequency, TF over GST control)"
same,binding signal,[8],"1.31 fold enrichment (6-mer frequency, TF over GST control)"
same,binding signal,[9],"1.27 fold enrichment (6-mer frequency, TF over GST control)"
same,binding signal,[10],"1.3 fold enrichment (6-mer frequency, TF over GST control)"
same,binding signal,[11],"1.33 fold enrichment (6-mer frequency, TF over GST control)"
same,binding signal,[12],"1.65 fold enrichment (6-mer frequency, TF over GST control)"
same,binding signal,[13],"1.5 fold enrichment (6-mer frequency, TF over GST control)"
same,binding signal,[14],"1.27 fold enrichment (6-mer frequency, TF over GST control)"
same,binding signal,[15],"1.34 fold enrichment (6-mer frequency, TF over GST control)"
same,binding signal,[16],"1.32 fold enrichment (6-mer frequency, TF over GST control)"
same,binding signal,[17],"1.39 fold enrichment (6-mer frequency, TF over GST control)"
same,binding signal,[18],"1.34 fold enrichment (6-mer frequency, TF over GST control)"
same,binding signal,[19],"1.35 fold enrichment (6-mer frequency, TF over GST control)"
